# Test results from paper PMC7862700, “An all-to-all approach to the identification of sequence-specific readers for epigenetic DNA modifications on cytosine”.
# Key:
# Test in all cases: DAPPL (digital affinity profiling via proximity ligation, sequencing); 10 mM Tris-HCl pH 7.5, 50 mM NaCl, 1 mM DTT, 4% glycerol, room temperature, 30 min; GST-TFs on glutathione beads, 16-mer random dsDNA library, 0.1% formaldehyde crosslink after washing; high values mean tight binding
# [1] = target: T1, FLI1 (Homo sapiens, UniProt Q01543 1-452); details: protein: recombinant; tags: N-terminal GST; dsDNA, one strand shown
# T1 sequence: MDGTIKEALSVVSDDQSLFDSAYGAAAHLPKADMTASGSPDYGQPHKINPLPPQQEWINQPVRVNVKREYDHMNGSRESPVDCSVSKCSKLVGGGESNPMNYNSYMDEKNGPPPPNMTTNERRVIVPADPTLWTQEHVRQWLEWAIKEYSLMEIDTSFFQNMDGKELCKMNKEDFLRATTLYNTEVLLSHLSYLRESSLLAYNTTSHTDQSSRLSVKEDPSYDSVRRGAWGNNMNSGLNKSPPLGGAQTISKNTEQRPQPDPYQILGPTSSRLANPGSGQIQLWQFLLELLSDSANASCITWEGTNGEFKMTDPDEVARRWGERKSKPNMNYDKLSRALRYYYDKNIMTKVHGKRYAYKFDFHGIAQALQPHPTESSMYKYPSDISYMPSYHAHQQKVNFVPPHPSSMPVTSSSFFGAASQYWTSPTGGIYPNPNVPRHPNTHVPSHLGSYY
# Summary of the method: (§1)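 GST fusions of human transcription factors were expressed in yeast and captured with glutathione beads. Once given DNA barcodes and pooled alongside a tag-only sample, they were incubated for 30 min at room temperature with 200 nmole of a random double-stranded 16-mer DNA library in Tris/NaCl/DTT/glycerol buffer, then washed, crosslinked (0.1% formaldehyde), proximity-ligated, PCR-amplified and sequenced on an Illumina NextSeq500. The binding signal of each hexamer is its read frequency for a factor divided by its frequency for the tag-only sample.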
# [2] = target: T2, ELK1 (Homo sapiens, UniProt P19419 1-428); details: protein: recombinant; tags: N-terminal GST; dsDNA, one strand shown
# T2 sequence: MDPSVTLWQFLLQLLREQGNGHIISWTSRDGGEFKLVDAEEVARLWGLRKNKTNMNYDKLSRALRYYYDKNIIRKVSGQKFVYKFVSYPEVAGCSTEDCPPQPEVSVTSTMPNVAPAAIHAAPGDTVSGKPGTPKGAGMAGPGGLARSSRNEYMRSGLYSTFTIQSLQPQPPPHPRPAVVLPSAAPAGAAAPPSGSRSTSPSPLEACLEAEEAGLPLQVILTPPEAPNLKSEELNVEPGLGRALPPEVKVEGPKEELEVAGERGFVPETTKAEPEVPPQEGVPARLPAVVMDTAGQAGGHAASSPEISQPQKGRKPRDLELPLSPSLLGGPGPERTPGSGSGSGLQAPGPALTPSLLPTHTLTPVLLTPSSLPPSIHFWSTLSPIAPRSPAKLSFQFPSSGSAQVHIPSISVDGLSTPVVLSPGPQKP
# Summary of the method: as §1
# [3] = target: T3, GABPA (Homo sapiens, UniProt Q06546 1-454); details: protein: recombinant; tags: N-terminal GST; dsDNA, one strand shown
# T3 sequence: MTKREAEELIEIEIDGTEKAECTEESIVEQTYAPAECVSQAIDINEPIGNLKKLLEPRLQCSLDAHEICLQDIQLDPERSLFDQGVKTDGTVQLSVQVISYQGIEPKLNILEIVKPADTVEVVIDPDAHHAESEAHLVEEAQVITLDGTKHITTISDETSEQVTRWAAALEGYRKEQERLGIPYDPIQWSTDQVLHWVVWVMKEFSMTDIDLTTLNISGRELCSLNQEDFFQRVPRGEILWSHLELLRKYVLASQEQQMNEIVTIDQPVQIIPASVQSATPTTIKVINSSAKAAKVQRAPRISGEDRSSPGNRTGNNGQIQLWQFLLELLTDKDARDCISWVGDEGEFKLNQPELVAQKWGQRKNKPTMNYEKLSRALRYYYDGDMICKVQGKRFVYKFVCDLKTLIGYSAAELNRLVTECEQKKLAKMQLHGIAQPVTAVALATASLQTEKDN
# Summary of the method: as §1
# [4] = target: T4, ERG (Homo sapiens, UniProt P11308 1-479); details: protein: recombinant; tags: N-terminal GST; dsDNA, one strand shown
# T4 sequence: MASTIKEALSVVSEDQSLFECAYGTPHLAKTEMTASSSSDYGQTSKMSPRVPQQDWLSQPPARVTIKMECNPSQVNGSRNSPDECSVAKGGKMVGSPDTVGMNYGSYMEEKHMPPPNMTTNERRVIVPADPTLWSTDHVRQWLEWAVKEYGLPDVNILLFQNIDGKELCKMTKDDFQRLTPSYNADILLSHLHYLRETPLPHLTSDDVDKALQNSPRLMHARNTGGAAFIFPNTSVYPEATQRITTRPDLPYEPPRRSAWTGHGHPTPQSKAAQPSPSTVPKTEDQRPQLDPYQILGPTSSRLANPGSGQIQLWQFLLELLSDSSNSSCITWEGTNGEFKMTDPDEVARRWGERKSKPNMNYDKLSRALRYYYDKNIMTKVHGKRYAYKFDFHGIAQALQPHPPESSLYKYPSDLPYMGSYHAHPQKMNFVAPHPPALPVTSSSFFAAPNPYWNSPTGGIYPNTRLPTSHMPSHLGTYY
# Summary of the method: as §1
# [5] = target: ELF1 (Homo sapiens, UniProt P32519 1-619); details: protein: recombinant; tags: N-terminal GST; dsDNA, one strand shown
# Summary of the method: as §1
# [6] = target: T5, EHF (Homo sapiens, UniProt Q9NZC4 1-300); details: protein: recombinant; tags: N-terminal GST; dsDNA, one strand shown
# T5 sequence: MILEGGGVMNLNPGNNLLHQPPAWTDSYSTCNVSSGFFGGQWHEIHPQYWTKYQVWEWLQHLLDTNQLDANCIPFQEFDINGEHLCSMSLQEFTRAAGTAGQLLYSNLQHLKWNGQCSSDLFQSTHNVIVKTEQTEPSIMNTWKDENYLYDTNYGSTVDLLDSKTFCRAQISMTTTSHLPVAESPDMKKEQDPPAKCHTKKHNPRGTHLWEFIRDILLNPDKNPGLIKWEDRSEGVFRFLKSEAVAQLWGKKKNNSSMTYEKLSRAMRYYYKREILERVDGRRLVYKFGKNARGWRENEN
# Summary of the method: as §1
# [7] = target: SPI1 (Homo sapiens, UniProt P17947 1-270); details: protein: recombinant; tags: N-terminal GST; dsDNA, one strand shown
# Summary of the method: as §1
# [8] = target: SPIB (Homo sapiens, UniProt Q01892 1-262); details: protein: recombinant; tags: N-terminal GST; dsDNA, one strand shown
# Summary of the method: as §1
# [9] = target: T6, ELK3 (Homo sapiens, UniProt P41970 1-407); details: protein: recombinant; tags: N-terminal GST; dsDNA, one strand shown
# T6 sequence: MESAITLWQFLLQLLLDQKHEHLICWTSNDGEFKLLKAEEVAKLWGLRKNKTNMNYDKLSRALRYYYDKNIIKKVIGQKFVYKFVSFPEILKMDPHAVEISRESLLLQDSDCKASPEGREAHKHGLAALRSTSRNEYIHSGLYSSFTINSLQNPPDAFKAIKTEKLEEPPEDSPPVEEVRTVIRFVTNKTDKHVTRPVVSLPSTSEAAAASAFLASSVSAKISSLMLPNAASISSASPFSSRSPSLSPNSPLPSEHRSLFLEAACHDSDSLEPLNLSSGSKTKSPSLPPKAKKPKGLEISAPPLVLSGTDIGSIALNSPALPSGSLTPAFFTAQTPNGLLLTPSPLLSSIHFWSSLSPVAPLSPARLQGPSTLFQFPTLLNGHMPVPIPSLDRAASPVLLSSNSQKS
# Summary of the method: as §1
# [10] = target: T7, FEV (Homo sapiens, UniProt Q99581 1-238); details: protein: recombinant; tags: N-terminal GST; dsDNA, one strand shown
# T7 sequence: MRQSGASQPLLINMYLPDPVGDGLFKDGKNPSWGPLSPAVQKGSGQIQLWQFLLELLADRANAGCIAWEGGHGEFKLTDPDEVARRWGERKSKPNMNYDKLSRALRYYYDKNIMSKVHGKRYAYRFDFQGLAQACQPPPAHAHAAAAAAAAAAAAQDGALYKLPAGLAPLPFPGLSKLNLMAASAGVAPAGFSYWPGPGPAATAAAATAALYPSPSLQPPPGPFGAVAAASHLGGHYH
# Summary of the method: as §1
# [11] = target: ETV5 (Homo sapiens, UniProt P41161 1-510); details: protein: recombinant; tags: N-terminal GST; dsDNA, one strand shown
# Summary of the method: as §1
# [12] = target: HSF1 (Homo sapiens, UniProt Q00613 1-529); details: protein: recombinant; tags: N-terminal GST; chain copies: 3; dsDNA, one strand shown
# Summary of the method: as §1
# [13] = target: T8, SPIC (Homo sapiens, UniProt Q8N5J4 1-248); details: protein: recombinant; tags: N-terminal GST; dsDNA, one strand shown
# T8 sequence: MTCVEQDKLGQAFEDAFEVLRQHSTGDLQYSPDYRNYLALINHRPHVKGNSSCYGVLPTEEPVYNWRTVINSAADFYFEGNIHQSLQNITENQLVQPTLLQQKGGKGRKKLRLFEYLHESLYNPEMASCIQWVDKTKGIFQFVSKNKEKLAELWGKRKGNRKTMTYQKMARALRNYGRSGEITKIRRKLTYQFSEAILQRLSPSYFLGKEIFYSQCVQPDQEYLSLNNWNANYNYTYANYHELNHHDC
# Summary of the method: as §1
# [14] = target: ELF4 (Homo sapiens, UniProt Q99607 1-663); details: protein: recombinant; tags: N-terminal GST; dsDNA, one strand shown
# Summary of the method: as §1
# [15] = target: T9, ELK4 (Homo sapiens, UniProt P28324-2 1-405); details: protein: recombinant; tags: N-terminal GST; dsDNA, one strand shown
# T9 sequence: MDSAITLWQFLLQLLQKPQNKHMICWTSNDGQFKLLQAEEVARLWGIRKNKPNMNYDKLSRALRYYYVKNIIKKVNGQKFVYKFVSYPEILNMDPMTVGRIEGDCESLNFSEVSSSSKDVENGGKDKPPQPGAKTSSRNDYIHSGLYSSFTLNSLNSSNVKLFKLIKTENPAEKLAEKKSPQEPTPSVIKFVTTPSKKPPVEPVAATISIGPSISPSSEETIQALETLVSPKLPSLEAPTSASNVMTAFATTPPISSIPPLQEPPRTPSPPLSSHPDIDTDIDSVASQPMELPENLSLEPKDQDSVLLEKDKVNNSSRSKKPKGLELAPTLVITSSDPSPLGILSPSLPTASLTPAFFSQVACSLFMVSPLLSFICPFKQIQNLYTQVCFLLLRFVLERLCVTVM
# Summary of the method: as §1
# [16] = target: T10, ETV2 (Homo sapiens, UniProt O00321 1-342); details: protein: recombinant; tags: N-terminal GST; dsDNA, one strand shown
# T10 sequence: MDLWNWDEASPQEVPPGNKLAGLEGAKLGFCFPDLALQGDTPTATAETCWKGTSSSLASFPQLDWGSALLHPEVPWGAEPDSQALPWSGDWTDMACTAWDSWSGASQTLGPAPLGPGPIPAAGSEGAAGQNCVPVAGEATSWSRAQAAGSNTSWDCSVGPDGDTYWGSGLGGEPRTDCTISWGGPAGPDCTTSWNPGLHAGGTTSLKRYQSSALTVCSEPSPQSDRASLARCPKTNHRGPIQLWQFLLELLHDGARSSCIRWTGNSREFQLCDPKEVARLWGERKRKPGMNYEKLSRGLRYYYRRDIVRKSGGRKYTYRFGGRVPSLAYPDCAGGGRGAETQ
# Summary of the method: as §1
# [17] = target: T11, ELF3 (Homo sapiens, UniProt P78545 1-371); details: protein: recombinant; tags: N-terminal GST; dsDNA, one strand shown
# T11 sequence: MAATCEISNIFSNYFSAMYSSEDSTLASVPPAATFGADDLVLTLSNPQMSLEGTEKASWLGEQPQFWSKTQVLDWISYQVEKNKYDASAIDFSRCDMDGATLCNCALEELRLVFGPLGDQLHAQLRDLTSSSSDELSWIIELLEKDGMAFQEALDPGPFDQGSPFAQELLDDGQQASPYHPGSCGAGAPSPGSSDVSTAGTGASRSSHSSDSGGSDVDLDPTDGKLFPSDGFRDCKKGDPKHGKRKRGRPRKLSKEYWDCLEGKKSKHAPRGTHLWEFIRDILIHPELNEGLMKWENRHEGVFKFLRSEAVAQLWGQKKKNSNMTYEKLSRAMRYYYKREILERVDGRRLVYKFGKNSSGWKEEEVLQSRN
# Summary of the method: as §1
# [18] = target: CRX (Homo sapiens, UniProt O43186 1-299); details: protein: recombinant; tags: N-terminal GST; dsDNA, one strand shown
# Summary of the method: as §1
# [19] = target: ETV1 (Homo sapiens, UniProt P50549 1-477); details: protein: recombinant; tags: N-terminal GST; dsDNA, one strand shown
# Summary of the method: as §1
# ELF4, sequence (Q99607 whole entry): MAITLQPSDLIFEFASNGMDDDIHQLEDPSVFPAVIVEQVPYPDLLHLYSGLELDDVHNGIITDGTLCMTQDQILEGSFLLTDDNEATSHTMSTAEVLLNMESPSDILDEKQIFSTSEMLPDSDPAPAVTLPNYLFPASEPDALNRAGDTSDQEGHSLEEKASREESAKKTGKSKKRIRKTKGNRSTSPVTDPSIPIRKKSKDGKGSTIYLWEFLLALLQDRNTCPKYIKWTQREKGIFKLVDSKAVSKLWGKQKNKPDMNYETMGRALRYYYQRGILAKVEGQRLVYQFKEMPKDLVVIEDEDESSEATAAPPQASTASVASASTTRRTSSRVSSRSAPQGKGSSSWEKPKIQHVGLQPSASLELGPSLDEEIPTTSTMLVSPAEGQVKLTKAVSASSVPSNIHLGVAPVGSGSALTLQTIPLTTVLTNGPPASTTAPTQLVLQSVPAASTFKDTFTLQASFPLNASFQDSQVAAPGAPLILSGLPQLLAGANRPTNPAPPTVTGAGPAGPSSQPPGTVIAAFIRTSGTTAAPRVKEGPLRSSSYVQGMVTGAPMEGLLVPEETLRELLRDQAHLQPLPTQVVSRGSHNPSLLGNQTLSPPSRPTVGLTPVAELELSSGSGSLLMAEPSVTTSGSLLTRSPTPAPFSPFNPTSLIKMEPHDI
# ETV1, sequence (P50549 whole entry): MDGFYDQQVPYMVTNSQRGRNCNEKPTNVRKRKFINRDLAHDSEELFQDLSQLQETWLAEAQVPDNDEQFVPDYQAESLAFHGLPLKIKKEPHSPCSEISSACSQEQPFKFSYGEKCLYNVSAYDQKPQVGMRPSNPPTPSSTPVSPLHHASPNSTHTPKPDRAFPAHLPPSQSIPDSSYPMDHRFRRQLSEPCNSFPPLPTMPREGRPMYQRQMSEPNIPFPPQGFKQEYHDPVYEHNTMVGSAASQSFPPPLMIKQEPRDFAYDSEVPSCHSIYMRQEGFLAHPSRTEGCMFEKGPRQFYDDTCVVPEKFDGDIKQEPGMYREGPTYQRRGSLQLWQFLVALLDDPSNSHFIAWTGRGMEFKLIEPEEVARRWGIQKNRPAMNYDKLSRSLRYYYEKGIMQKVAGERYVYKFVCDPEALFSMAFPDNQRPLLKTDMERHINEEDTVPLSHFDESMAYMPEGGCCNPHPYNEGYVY
# SPIB, sequence (Q01892 whole entry): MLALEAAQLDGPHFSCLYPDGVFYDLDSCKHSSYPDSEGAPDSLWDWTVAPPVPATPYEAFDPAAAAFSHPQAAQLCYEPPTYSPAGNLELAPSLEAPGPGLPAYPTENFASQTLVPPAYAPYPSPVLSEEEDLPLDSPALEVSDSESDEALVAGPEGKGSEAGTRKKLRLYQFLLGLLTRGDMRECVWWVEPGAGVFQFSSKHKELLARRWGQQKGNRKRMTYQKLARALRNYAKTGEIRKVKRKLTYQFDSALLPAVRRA
# HSF1, sequence (Q00613 whole entry): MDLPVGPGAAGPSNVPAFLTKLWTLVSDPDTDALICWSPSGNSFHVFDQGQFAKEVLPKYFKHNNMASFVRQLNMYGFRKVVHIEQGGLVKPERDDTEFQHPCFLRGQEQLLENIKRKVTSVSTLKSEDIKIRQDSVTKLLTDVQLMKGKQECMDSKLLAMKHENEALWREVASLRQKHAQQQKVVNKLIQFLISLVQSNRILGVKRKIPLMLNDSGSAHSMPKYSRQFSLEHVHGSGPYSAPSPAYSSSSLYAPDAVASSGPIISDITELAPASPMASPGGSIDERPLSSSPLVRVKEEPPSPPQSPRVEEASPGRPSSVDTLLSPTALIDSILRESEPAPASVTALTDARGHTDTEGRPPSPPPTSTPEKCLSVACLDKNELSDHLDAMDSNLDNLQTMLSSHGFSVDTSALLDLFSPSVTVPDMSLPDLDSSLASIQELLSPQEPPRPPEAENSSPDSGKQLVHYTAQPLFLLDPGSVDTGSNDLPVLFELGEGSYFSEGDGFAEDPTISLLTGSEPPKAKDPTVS
# CRX, sequence (O43186 whole entry): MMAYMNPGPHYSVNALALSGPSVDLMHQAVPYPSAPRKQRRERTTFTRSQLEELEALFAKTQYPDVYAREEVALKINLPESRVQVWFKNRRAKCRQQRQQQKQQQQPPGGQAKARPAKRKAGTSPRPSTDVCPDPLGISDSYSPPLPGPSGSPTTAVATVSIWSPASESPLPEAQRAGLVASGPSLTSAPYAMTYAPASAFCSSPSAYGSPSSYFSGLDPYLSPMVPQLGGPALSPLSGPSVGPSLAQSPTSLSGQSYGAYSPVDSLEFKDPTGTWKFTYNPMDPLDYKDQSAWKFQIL
# ETV5, sequence (P41161 whole entry): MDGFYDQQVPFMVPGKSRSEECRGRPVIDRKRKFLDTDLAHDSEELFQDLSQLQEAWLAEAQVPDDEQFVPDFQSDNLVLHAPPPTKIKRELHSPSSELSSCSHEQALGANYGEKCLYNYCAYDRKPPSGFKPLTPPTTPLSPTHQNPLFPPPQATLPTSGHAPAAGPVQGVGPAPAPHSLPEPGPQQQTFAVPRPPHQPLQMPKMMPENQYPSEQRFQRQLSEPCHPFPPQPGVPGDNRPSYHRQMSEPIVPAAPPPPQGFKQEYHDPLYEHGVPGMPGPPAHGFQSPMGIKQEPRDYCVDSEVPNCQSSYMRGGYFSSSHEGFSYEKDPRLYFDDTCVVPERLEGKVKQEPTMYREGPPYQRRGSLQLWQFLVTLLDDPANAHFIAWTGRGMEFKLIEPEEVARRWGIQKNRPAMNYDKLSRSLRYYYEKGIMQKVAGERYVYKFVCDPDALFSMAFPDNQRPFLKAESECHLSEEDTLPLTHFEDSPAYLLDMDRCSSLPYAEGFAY
# ELF1, sequence (P32519 whole entry): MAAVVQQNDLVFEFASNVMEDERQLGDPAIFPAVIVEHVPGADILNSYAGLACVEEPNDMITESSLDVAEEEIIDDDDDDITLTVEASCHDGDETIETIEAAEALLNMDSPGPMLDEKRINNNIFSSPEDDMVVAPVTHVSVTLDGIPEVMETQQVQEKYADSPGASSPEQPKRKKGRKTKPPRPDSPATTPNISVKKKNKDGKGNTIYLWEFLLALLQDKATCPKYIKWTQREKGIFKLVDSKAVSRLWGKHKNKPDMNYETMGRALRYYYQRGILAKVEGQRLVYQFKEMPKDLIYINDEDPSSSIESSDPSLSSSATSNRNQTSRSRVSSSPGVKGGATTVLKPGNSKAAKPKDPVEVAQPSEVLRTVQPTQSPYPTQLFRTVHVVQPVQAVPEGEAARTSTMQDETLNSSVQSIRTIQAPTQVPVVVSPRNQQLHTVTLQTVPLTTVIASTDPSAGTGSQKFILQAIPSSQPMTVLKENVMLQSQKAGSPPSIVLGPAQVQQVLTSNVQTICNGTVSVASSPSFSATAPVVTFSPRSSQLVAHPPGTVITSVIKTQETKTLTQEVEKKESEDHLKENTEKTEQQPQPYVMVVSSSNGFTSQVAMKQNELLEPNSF
sequence,measurement,setting,value
TGAACT,binding signal,[1],"1.27 fold enrichment (6-mer frequency, TF over GST control)"
same,binding signal,[2],"1.19 fold enrichment (6-mer frequency, TF over GST control)"
same,binding signal,[3],"1.33 fold enrichment (6-mer frequency, TF over GST control)"
same,binding signal,[4],"1.32 fold enrichment (6-mer frequency, TF over GST control)"
same,binding signal,[5],"1.2 fold enrichment (6-mer frequency, TF over GST control)"
same,binding signal,[6],"1.34 fold enrichment (6-mer frequency, TF over GST control)"
same,binding signal,[7],"1.17 fold enrichment (6-mer frequency, TF over GST control)"
same,binding signal,[8],"1.25 fold enrichment (6-mer frequency, TF over GST control)"
same,binding signal,[9],"1.19 fold enrichment (6-mer frequency, TF over GST control)"
same,binding signal,[10],"1.28 fold enrichment (6-mer frequency, TF over GST control)"
same,binding signal,[11],"1.19 fold enrichment (6-mer frequency, TF over GST control)"
same,binding signal,[12],"1.19 fold enrichment (6-mer frequency, TF over GST control)"
same,binding signal,[13],"1.34 fold enrichment (6-mer frequency, TF over GST control)"
same,binding signal,[14],"1.23 fold enrichment (6-mer frequency, TF over GST control)"
same,binding signal,[15],"1.22 fold enrichment (6-mer frequency, TF over GST control)"
same,binding signal,[16],"1.2 fold enrichment (6-mer frequency, TF over GST control)"
same,binding signal,[17],"1.11 fold enrichment (6-mer frequency, TF over GST control)"
same,binding signal,[18],"1.12 fold enrichment (6-mer frequency, TF over GST control)"
same,binding signal,[19],"1.24 fold enrichment (6-mer frequency, TF over GST control)"
